# Screening results (PubChem)
# TsaE inh: YjeE (TsaE) inhibition, E. coli; P0AF67; Potency, µM; purified YjeE enzyme, qHTS inhibition assay; 71,000 compounds, 0.05% hits; AID 605
#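 Purified YjeE (10 uM) with BODIPY Texas Red-labeled ADP probe (2 uM); compounds pin-transferred, 15 min at room temperature. Binding inhibition read as decreased fluorescence polarization; ADP titration as control.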
# BRCT inh green: inhibitors of human BRCA1 BRCT-phosphoprotein interaction (green fluorophore). P38398. BRCA1 BRCT-phosphopeptide binding, green fluorescence polarization. Potency, µM (titrated, usually from 76.9 µM), actives largely listed as inhibitors. 75,000 compounds, 0.05% hits. AID 875
# Target sequence (P38398 whole entry, looked up): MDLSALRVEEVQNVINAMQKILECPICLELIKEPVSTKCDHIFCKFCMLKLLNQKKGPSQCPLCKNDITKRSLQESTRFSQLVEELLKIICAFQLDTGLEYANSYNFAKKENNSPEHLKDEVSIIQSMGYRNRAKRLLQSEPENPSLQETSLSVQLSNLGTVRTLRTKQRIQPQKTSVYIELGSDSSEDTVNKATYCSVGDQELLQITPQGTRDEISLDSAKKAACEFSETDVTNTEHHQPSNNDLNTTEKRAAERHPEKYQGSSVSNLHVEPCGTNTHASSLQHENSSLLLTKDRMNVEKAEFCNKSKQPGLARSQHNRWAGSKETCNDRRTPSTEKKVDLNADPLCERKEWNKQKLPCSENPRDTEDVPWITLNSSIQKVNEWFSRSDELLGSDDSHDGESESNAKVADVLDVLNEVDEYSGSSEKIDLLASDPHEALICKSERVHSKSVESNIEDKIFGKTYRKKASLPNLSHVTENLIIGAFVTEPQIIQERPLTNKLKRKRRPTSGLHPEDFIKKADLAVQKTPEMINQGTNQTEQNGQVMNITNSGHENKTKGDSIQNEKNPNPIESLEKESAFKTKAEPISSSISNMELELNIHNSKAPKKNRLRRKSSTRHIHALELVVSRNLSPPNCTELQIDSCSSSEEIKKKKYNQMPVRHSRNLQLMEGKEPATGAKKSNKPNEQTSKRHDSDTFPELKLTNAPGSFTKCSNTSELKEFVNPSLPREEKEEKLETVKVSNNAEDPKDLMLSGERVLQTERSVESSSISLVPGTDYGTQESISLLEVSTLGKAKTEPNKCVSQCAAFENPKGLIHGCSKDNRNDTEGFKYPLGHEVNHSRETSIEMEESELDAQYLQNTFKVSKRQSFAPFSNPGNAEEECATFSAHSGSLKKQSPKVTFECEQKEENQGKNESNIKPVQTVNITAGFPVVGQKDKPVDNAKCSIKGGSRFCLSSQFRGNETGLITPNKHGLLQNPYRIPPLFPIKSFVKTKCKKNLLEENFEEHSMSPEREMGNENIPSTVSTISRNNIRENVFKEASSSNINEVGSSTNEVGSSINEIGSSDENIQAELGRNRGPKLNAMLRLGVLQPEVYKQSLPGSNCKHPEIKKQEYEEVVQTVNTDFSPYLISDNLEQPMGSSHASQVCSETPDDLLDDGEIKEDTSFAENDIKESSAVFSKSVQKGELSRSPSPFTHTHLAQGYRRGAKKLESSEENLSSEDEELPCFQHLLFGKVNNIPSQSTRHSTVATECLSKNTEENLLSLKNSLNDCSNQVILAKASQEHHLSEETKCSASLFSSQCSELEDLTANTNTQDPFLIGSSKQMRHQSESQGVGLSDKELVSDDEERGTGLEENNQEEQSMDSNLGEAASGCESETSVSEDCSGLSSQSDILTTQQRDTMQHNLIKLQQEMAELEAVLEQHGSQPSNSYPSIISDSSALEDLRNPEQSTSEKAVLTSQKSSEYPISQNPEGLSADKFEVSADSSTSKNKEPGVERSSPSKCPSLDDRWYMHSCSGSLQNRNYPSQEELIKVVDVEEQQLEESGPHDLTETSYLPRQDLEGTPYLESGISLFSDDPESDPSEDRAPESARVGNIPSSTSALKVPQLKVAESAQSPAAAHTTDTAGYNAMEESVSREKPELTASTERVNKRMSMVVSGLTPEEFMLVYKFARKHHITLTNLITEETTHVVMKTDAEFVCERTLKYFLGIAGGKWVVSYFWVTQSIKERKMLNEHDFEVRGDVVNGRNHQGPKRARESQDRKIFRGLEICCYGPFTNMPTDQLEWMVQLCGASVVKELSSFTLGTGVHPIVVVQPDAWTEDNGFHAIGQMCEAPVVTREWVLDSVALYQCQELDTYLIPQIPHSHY
#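 Fluorescence polarization: His-tagged BRCT (~35 kDa BRCA1 C-terminus, 250 nM) bound to 100 nM fluorescein-labeled phosphorylated 10-aa BACH1 peptide, pH 7.3 phosphate buffer with DTT and Tween 20. Compounds incubated 12 min at room temperature; inhibition read as lowered polarization.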
# BRCT inh red: inhibitors of human BRCA1 BRCT-phosphoprotein interaction (red fluorophore); P38398; BRCT-phosphopeptide binding, red fluorescence polarization; Potency, µM (titrated, usually from 76.9 µM), hits mostly inhibitors; 75,000 compounds, 0.03% hits
#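 Rhodamine-labelled pBACH1 10-mer (100 nM) bound to BRCT domain (100 nM) at pH 7.3; compounds incubated 12 min room temperature, polarization read. Free peptide defines full inhibition; unlabelled decapeptide titrated as control.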
# DNA Pol III inh: DNA polymerase III holoenzyme inhibition. reconstituted DNA polymerase III holoenzyme replication, biochemical. Potency, µM (highest dose often 57.1 µM). 71,000 compounds, 0.25% hits. AID 603
#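 Reconstituted *E. coli* holoenzyme (0.35 nM Pol III, 1 nM beta, 154 nM SSB, 2 nM primase) was preincubated with compound for 15 min at RT. Synthesis on 1.4 nM ssM13Gori ran 35 min, then was stopped with PicoGreen/EDTA and read as dsDNA fluorescence.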
# Tau fil binding: binds recombinant human tau filaments | recombinant tau filaments, thioflavin S fluorescence, 15 h; filaments grown with octadecylsulfate alongside compound | 71,000 compounds, 2% hits | Potency, µM (top dose mostly 57.1 µM);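 also: actives lower thioflavin S fluorescence by blocking filaments or displacing dye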
#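 Quantitative HTS: thioflavine S signal from ODS-induced tau filaments, excited at 450 nm, emission 510 nm. Conditions: 1 uM tau, 30 uM ODS, 15 h at 37 C, pH 7.4.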
# Hsp90 Hop PPI: changes Hsp90-Hop TPR2A binding signal, up or down; 71,000 compounds, 0.44% hits; Potency, µM (titrated, usually from 57 µM); AlphaScreen TPR2A-His6 binding biotin-Hsp90 C-terminal peptide; AID 595; active = well fitted curve in either direction with a large enough effect; inconclusive = small, poorly fitted or top-dose-only effect, or another doubt
# Numbers stand for hits; . = inactive; ? = inconclusive; / = no result given; ! = not confirmed by another sample; [ ] = another dose, or the depositor's remark. Shown are actives, neighbours in structure and some others; about 2.4% of the full set was active somewhere. Unless noted, calls follow the shape of the dose curve; as a rule, active = well fitted curve in the direction sought with a large enough effect; inconclusive = small, poorly fitted or top-dose-only effect, or another doubt; inactive = no such curve, though single readings can be large; an effect the other way counts as inactive or inconclusive.
SMILES,TsaE inh,BRCT inh green,BRCT inh red,DNA Pol III inh,Tau fil binding,Hsp90 Hop PPI
CCN(CC)CCCC(C)n1c(-c2ccccc2)nc2c(N(CCOC)CCOC)nc(C)nc21 (stereo unspecified),.,.,.,.,.,.
Cc1cc2nn(-c3cccc4ccccc34)nc2cc1N,.,.,.,.,7.9µM,.
O=c1c(-c2ccc(F)cc2)nc2cnc(Oc3ccccc3)nc2n1C[C@H]1CCCO1,.,.,.,.,20µM,.
O=C(Cn1nnc2c(cnn2-c2ccc(F)cc2)c1=O)OC1CCCCC1,.,.,.,.,20µM,?
CN1C(=O)CSc2ccc(NC(=O)Nc3ccccn3)cc21,.,.,.,.,10µM,.
Cc1ccc2c(c1)-c1cc(C)nn1C(c1sccc1C)N2 (stereo unspecified),.,.,.,.,.,25µM
Brc1ccc(C2Nc3cccc4cccc(c34)N2)o1,.,.,.,.,10µM,?
Cc1cc(C(=O)Nc2sc3c(c2C#N)CCCCC3)cs1,.,.,.,.,.,.
C[N+](C)(C)/N=C\c1ccc(O)c(O)c1,.,.[15.4 µM],.[15.4 µM],.[11.4 µM],.[11.4 µM],.[11 µM]
COC(=O)C(N)CS (stereo unspecified),/,.[3.08 µM],.,/,/,/
O=C(Nc1cnn(Cc2ccc(F)cc2)c1)c1cc2nc(-c3ccco3)cc(C(F)(F)F)n2n1,.,.,.,.,15.8µM,.
O=c1oc2c(CN3CCCCCC3)c(O)ccc2cc1-c1nc2ccccc2[nH]1,.,32µM,.,.,.,.
S=C(c1ccc(N2CCOCC2)cc1)N1CCOCC1,.,.,.,.,.,.
Cc1cc(C)c(C#N)c(SCC(=O)c2cccs2)n1,.,.,.,.,2.5µM,.
CC1(C)CC2C1CC[C@]1(C)CCC3C(C(=O)O)CC(=O)O[C@]32C1 (stereo partly specified),/,.,.,/,/,/
O=C1SC(SCc2ccccc2)=N/C1=C\c1ccco1,.,.,.,.,?,.
N=c1ccn2c(n1)O[C@@H]1[C@H](O)[C@H](CO)O[C@@H]12,/,.,.,/,/,/
OCCCCNc1cccc2ccccc12,.,.,.,.,25.1µM,.
CC(C)C[C@@H](CC(=O)N[C@@H](CCC(=O)O)CC(=O)O)NC(=O)[C@@H]1CNCC[C@H]1NC(=O)C[C@H](CCCN)NC(=O)C[C@H](CO)NC(=O)[C@@H]1CNCC[C@H]1N,.,/,/,.,.,.
CCOc1ccccc1N1CCN(S(=O)(=O)c2cccc3nsnc23)CC1,.,.,.,.,20µM,.
S=C(c1ccc(-c2ccc(Cl)c(Cl)c2)o1)N1CCOCC1,.,.,.,.,10µM,?
CCOc1ccc(NCC(=O)Nc2ccc(C)cc2C)cc1,.,.,.,.,32µM,.
C=C[C@@]1(C)CC(=O)[C@@]2(O)[C@@]3(C)[C@@H](O)CCC(C)(C)[C@@H]3[C@H](O)[C@H](OC(C)=O)[C@@]2(C)O1,.,.,.,.,?,.
Nc1ccc(N2CCCCCC2)cc1,.,.,.,.,10µM,?
CC[C@@H]1CN2CCc3cc(OC)c(OC)cc3[C@H]2C[C@@H]1C[C@@H]1NCCc2cc(OC)c(OC)cc21,.,.,.,.,.,.
SMILES,TsaE inh,BRCT inh green,BRCT inh red,DNA Pol III inh,Tau fil binding,Hsp90 Hop PPI
Cc1ccc(C(=O)Nc2ccc3c(c2)OCO3)o1,.,.,.,.,20µM,.
Nc1c(C(=O)c2cccs2)oc2ccccc12,.,.,.,.,?,.
c1ccc2c(NCCN3CCOCC3)nc(-c3ccc4c(c3)OCO4)nc2c1,.,.,.,.,.,.
COCC(=O)NCc1ccc2c(c1)OCO2,.,.,.,.,.,.
O=C(Nc1ccc2c(c1)OCO2)c1cc(C2CC2)on1,.,.,.,.,.,.
O=C(COC(=O)c1ccccc1)NCc1ccco1,.,.,.,.,.,.
CN(CCOc1ccc(C[C@H](Nc2ccccc2C(=O)c2ccccc2)C(=O)O)cc1)c1ccccn1,.,.,.,.,40µM!,.
O=S(=O)(c1ccccc1)N1CCC2(CCN(C(c3ccccc3)c3ccccc3)CC2)CC1,.,.,.,.,.,.
Oc1[nH]c2ccccc2c1/C=N/c1nccs1,.,.,.,.,13µM,.
CCOc1ccc(NC(C)=O)cc1,.,.[3.08 µM],.,.,.,.
O=C(c1ccco1)N1CCN(C(=O)c2cc(-c3ccccn3)nc3ccc(Cl)cc23)CC1,.,.,.,.,10µM,.
O=C1c2ccccc2C(=O)N1CCCSc1nc2ccccc2o1,.,.,.,.[11.4 µM],4µM,?
CN(C)c1ccc(Nc2nc(-c3cccnc3)cs2)cc1,.,.,.,.[11.4 µM],2.5µM,.[11 µM]
CC(C)c1ccc(CNc2ccc(N3CCOCC3)cc2)cc1,.,.,.,.,25µM,?
COc1ccc(CNC(=O)C(C#N)c2nc3ccccc3nc2N2CCCC2)cc1 (stereo unspecified),.,.,.,.,.,.
CC1CCN(c2nc(-c3ccco3)c3c(c2C#N)CC(C)(C)OC3)CC1,.,.,.,.,.,25µM
CC(C)c1cc(C(=O)Nc2ccc3c(c2)OCO3)no1,.,.,.,.,13µM,.
N#CC(=C1CCCC1)c1nc(-c2ccccc2O)cs1,.,.,.,.,13µM,.
NC(N)=NCCCC(NC(=O)C(N)Cc1ccc(O)cc1)C(=O)O (stereo unspecified),/,.[3.08 µM],.,/,/,/
COc1ccc(N2CCN(Cc3nc(-c4ccc(Cl)cc4Cl)no3)CC2)cc1,.,.,.,.,12.6µM,.
CC(C)[C@@H](CC(=O)N[C@@H]1CCCC[C@H]1C(=O)N[C@H](CC(=O)N[C@@H](CCC(=O)O)CC(=O)O)Cc1c[nH]c2ccccc12)NC(=O)C[C@H](Cc1c[nH]c2ccccc12)NC(=O)[C@@H]1CNCC[C@H]1N,.,/,/,.,.,16µM
Cc1ccc(C(=O)Nc2ccc(N3CCOCC3)cc2)cc1,.,.,.,.,.,.
COc1cccc(Nc2ncc3nc(-c4cc(F)cc(F)c4)c(=O)n(CCC#N)c3n2)c1,.,.,.,.,0.79µM,.
O=c1cc(-c2ccccc2)c2ccc(O)c(CN3CCCCC3)c2o1,.,.,.,.,.,.
C=CCn1c(/N=C/c2ccc(N(C)C)cc2)nc2ccccc21,.,.,.,.,.,.
O=C(Nc1ccc(Nc2ccc3c(c2)C(=O)c2ccccc2C3=O)c2c1C(=O)c1ccccc1C2=O)c1ccccc1,.,.[15.4 µM],.[15.4 µM],.[11.4 µM],3.98µM,?
O=c1cc(-c2cccc(O)c2O)oc2ccccc12,.,.,.,.,.,?
CCCn1c(=O)c2[nH]c(-c3ccccc3)nc2n(CCC)c1=O,.,.,.,.,?,.
O=C(O)/C=C\c1c2ccc(=O)c(O)c-2oc2c(O)c(O)ccc12,?,6.3µM,?,0.1µM,5µM,?
